The values that follow come from PubChem BioAssay.

The source made the active and inactive calls. No rule for the calls is given here.

Chain of Botulinum neurotoxin type A (Clostridium botulinum) (P0DPI0 whole entry, looked up): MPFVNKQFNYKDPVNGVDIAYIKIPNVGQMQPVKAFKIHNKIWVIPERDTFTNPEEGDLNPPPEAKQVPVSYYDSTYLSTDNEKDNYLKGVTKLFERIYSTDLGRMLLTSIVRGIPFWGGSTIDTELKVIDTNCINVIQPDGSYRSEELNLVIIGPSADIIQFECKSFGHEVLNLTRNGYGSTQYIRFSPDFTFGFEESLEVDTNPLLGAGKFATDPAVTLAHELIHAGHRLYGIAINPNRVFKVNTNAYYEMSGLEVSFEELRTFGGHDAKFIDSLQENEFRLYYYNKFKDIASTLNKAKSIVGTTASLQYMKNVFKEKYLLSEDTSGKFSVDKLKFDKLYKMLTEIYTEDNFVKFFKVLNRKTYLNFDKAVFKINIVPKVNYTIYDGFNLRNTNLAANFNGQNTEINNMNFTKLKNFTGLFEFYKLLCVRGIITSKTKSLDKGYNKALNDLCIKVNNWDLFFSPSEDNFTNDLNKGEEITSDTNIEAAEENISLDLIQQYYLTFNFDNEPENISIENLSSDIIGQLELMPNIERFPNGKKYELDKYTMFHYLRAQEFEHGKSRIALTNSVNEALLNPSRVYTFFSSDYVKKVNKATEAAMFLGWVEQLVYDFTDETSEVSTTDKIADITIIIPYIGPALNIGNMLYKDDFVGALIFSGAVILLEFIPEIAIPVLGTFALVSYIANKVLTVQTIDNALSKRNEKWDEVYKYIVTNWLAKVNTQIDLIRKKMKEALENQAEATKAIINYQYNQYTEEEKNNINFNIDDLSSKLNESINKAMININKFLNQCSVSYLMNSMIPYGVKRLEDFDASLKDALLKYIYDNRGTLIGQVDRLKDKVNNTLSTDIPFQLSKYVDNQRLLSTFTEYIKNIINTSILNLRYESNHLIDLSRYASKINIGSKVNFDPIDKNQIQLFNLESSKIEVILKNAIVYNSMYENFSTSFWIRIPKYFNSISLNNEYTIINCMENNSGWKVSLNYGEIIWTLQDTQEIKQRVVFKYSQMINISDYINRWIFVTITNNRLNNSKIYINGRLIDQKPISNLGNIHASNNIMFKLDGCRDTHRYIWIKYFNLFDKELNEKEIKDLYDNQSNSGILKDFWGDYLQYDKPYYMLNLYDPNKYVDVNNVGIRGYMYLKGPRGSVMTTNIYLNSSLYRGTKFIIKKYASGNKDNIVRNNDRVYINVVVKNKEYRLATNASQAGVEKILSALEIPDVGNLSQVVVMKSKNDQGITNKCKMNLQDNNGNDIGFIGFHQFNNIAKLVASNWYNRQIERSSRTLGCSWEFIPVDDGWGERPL

For the first assay, the system named is Botulinum neurotoxin type F light chain protease (Clostridium botulinum). Description: Clostridium botulinum type F light chain protease inhibitors, microsphere substrate cleavage, validation (AID 588459). To be noted: multiplex microsphere protease substrate cleavage assay, flow cytometry; at 10 µM; active compounds read high.
Regarding `O=C(/C=C/c1ccco1)Nc1ccccc1C(=O)O`, the inhibition is 0.9% (inactive).

As to `CC(C)NC(=O)C1(c2ccccc2)CCOCC1`, the inhibition was -2.6% (inactive).

Regarding `O=C1C(O)CC2c3ccccc3CC3(CCCC3)N12` (centres undefined), the inhibition was 2% (inactive).

Take `CC(C)CC(NC(=O)c1cccc(Cl)c1)C(=O)O` (centres undefined): the inhibition was -4.2% (inactive).

For `NC(=O)c1ncn([C@@H]2O[C@H](CO)[C@@H](O)[C@H]2O)c1O`, the inhibition was -1.3% (inactive).

`COC1=CC(=O)CC(C)C12Oc1c(Cl)c(OC)cc(OC)c1C2=O` (centres undefined): the inhibition was -0.7% (inactive).

For `COc1cccc2c1OCC1COc3c(c(=O)n(C)c(=O)n3C)C21` (centres undefined), the inhibition was 1.5% (inactive).

Consider `Cc1ccc2c(c1)C1(C(=O)N2)N2CCCC2C(C(=O)c2ccc3ccccc3c2)C12C(=O)Nc1ccccc12` (centres undefined), for which the inhibition was 0% (inactive).

Consider `Nc1ccc(S(=O)(=O)c2ccc(N)cc2)cc1`, for which the inhibition is -2.8% (inactive).

In the case of `O=C(Nc1c(C(=O)O)[nH]c2ccccc12)NC1CCCCC1`, the inhibition was 1.6% (inactive).

With `COc1ccc(CCN2CCC(Nc3nc4ccccc4n3Cc3ccc(F)cc3)CC2)cc1`, the inhibition is -1.8% (inactive).

As for `CCC(CO)NCCNC(CC)CO` (centres undefined), the inhibition is 0.2% (inactive).

On to `Cn1c(=O)c2c(ncn2CC(O)CO)n(C)c1=O` (centres undefined), for which the inhibition is 2.3% (inactive).

Consider `COc1cc(CNc2ccc(C)c(C)c2)cc(OC)c1OC`, for which the inhibition was 1.8% (inactive).

In the case of `COc1ccc(S(=O)(=O)N2CCN(C(=O)COc3ccc4c(C)cc(=O)oc4c3)CC2)cc1`, the inhibition was 2.4% (inactive).

As for `O=C1c2ccccc2C(=O)C1c1ccccc1`, the inhibition is -2.6% (inactive).

For `O=C(OCC1OC2OC3(CCCCC3)OC2C2OC3(CCCCC3)OC12)c1ccccc1` (centres undefined), the inhibition was -3.1% (inactive).

As for `Nc1nc(Cl)nc2c1ncn2[C@H]1C[C@H](O)[C@@H](CO)O1`, the inhibition is -8.7% (inactive).

Regarding `Nc1nc2c(nc(SCc3ccccc3Br)n2C2OC(CO)C(O)C2O)c(=O)[nH]1` (centres undefined), the inhibition is -2.6% (inactive).

For the compound `COc1ccc(C(=O)NCCC2=CCCCC2)cc1[N+](=O)[O-]`, the inhibition was -5.9% (inactive).

Regarding `O=c1c2[nH]c3ccccc3c2ncn1CCC1=CCCCC1`, the inhibition was 4.3% (inactive).

As for `CS(=O)c1ccccc1O` (centres undefined), the inhibition is 1.4% (inactive).

Another assay addresses Botulinum neurotoxin type A (Clostridium botulinum) (UniProt P0DPI0). Put plainly: BoNT/A light chain protease inhibitors, biochemical, multiplex microsphere flow cytometry, validation set (AID 588460). Particulars: at 10 µM, active compounds read high.
For the compound `O=C(/C=C/c1ccco1)Nc1ccccc1C(=O)O`, the inhibition was -0.2% (inactive).

With `CN1CCc2cccc3c2[C@H]1Cc1ccc(O)c(O)c1-3`, the inhibition was -6.5% (inactive).

On to `CN(C)CCCN1c2ccccc2CCc2ccc(Cl)cc21`, for which the inhibition was -0.7% (inactive).

`CC(C)NC(=O)C1(c2ccccc2)CCOCC1`: the inhibition was -0.5% (inactive).

`O=C1C(O)CC2c3ccccc3CC3(CCCC3)N12` (centres undefined): the inhibition is -1.5% (inactive).

Take `CC(C)CC(NC(=O)c1cccc(Cl)c1)C(=O)O` (centres undefined): the inhibition was -2.6% (inactive).

For `NC(=O)c1ncn([C@@H]2O[C@H](CO)[C@@H](O)[C@H]2O)c1O`, the inhibition is -1.9% (inactive).

Take `CC(C)(C)c1ccc(C(O)CCCN2CCC(C(O)(c3ccccc3)c3ccccc3)CC2)cc1` (centres undefined): the inhibition was -2.5% (inactive).

In the case of `COC1=CC(=O)CC(C)C12Oc1c(Cl)c(OC)cc(OC)c1C2=O` (centres undefined), the inhibition was -0.1% (inactive).

`COc1cccc2c1OCC1COc3c(c(=O)n(C)c(=O)n3C)C21` (centres undefined): the inhibition was 0.5% (inactive).

`Cc1ccc2c(c1)C1(C(=O)N2)N2CCCC2C(C(=O)c2ccc3ccccc3c2)C12C(=O)Nc1ccccc12` (centres undefined): the inhibition was -1% (inactive).

Consider `Nc1ccc(S(=O)(=O)c2ccc(N)cc2)cc1`, for which the inhibition is -2.5% (inactive).

`CCc1cccc2c1NC1(CCCC1)CC2C` (centres undefined): the inhibition was -1.3% (inactive).

For the compound `O=C(Nc1c(C(=O)O)[nH]c2ccccc12)NC1CCCCC1`, the inhibition is 0.4% (inactive).

For `COc1ccc(CCN2CCC(Nc3nc4ccccc4n3Cc3ccc(F)cc3)CC2)cc1`, the inhibition was 0.4% (inactive).

Turning to `CC(C)NCC(O)COc1ccc(CC(N)=O)cc1` (centres undefined), the inhibition was -1.9% (inactive).

As to `O=C1CC2(CCCC2)CC(=O)N1CCCCN1CCN(c2ncccn2)CC1`, the inhibition was 0.2% (inactive).

Turning to `CCC(CO)NCCNC(CC)CO` (centres undefined), the inhibition was 1.5% (inactive).

In the case of `Cn1c(=O)c2c(ncn2CC(O)CO)n(C)c1=O` (centres undefined), the inhibition was 1% (inactive).

Turning to `COc1cc(CNc2ccc(C)c(C)c2)cc(OC)c1OC`, the inhibition is 0.5% (inactive).

As for `COc1ccc(S(=O)(=O)N2CCN(C(=O)COc3ccc4c(C)cc(=O)oc4c3)CC2)cc1`, the inhibition is 0.1% (inactive).

For the compound `CC(C(=O)O)c1cccc(C(=O)c2ccccc2)c1` (centres undefined), the inhibition is -1.5% (inactive).

Regarding `O=C1c2ccccc2C(=O)C1c1ccccc1`, the inhibition is 0.2% (inactive).

Consider `O=C(OCC1OC2OC3(CCCCC3)OC2C2OC3(CCCCC3)OC12)c1ccccc1` (centres undefined), for which the inhibition is 2.6% (inactive).

As to `Nc1nc(Cl)nc2c1ncn2[C@H]1C[C@H](O)[C@@H](CO)O1`, the inhibition is -2.6% (inactive).

`Nc1nc2c(nc(SCc3ccccc3Br)n2C2OC(CO)C(O)C2O)c(=O)[nH]1` (centres undefined): the inhibition was -1.9% (inactive).

For `CN(C)CCC(c1ccc(Cl)cc1)c1ccccn1` (centres undefined), the inhibition is -0.2% (inactive).

With `COc1ccc(C(=O)NCCC2=CCCCC2)cc1[N+](=O)[O-]`, the inhibition is -1.5% (inactive).

With `CC[C@H](C)C(=O)O[C@H]1C[C@@H](C)C=C2C=C[C@H](C)[C@H](CC[C@@H]3C[C@@H](O)CC(=O)O3)[C@H]21`, the inhibition was 0.7% (inactive).

As to `O=c1c2[nH]c3ccccc3c2ncn1CCC1=CCCCC1`, the inhibition is 0.9% (inactive).

Regarding `CS(=O)c1ccccc1O` (centres undefined), the inhibition is 0% (inactive).

For `CN1CCc2cccc3c2[C@@H]1Cc1ccc(O)c(O)c1-3`, the inhibition was -6.6% (inactive).

By inhibition is commonly meant the relative decrease from the control value, in per cent.
